Screening data from PubChem.
CYP2C9 activ = human CYP2C9 activators, primary screen, biochemical, luminescence | Cytochrome P450 2C9 (Homo sapiens), P11712 | recombinant CYP2C9, luciferin-H conversion; hits give high values; factor 1 = untreated enzyme, 0 = blocked | activation factor at 5 µM | 96,000 tested, 1.4% active | AID 1024, 2008;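 active means activation factor of 2 or more for CYP2C9 at a 5 µM dose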
CYP2C19 inh = blockers of cytochrome P450 2C19 activity – biochemical, luminescence, ADME assay, primary screen | CYP2C19 Supersomes, luciferin-H EGE luminescence, 30 min | P33261 | AID 778, 2007 | 96,000 tested, 21% active | inhibition, % at 5 µM;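 active means CYP2C19 inhibition above a set limit at 5 µM in the primary screen, cut at about 50% in these data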
Target sequence (P33261 whole entry, looked up): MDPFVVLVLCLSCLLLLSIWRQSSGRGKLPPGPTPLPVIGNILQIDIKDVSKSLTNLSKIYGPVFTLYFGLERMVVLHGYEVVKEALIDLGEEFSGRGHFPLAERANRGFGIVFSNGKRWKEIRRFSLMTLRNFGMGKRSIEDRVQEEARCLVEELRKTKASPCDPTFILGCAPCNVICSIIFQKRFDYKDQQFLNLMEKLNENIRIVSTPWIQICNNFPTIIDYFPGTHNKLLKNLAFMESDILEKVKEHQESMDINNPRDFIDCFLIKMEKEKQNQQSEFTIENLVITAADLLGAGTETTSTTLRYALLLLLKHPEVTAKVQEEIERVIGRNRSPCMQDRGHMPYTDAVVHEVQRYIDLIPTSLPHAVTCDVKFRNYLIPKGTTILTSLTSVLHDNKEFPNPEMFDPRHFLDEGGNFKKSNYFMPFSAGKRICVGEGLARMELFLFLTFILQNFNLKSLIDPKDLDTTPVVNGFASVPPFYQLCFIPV
PostGolgi ctrl = growth inhibition of yeast control strain, primary screen, counter-screen for post-Golgi transport modulator project. efflux-deficient yeast background strain, growth absorbance A615, 16 h. inhibition, % at 10 µM. 98,000 tested, 5% active
PostGolgi yeast = phenotypic screen on post-Golgi transport, primary screen; post-Golgi transport phenotypic cell assay; inhibition, % at 10 µM; 98,000 tested, 0.9% active; AID 739, 2007;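 further: yeast cells grown in 1536-well plates; yeast grown about 18 h at 30C before absorbance read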
CYP2C19 activ = human CYP2C19 activators, primary screen, biochemical, luminescence; Cytochrome P450 2C19 (Homo sapiens), P33261; recombinant CYP2C19, luciferin-H EGE luminescence; hits give high values; 0 = fully inhibited enzyme, 1 = untreated enzyme; activation factor at 5 µM; 96,000 tested, under 10 active; AID 1025, 2008;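 active means activation factor of at least 2 at 5 µM in the primary screen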
CYP2C9 inhib = blockers of cytochrome P450 2C9 activity – biochemical, luminescence, ADME assay, primary screen. CYP2C9 Supersomes, luciferin-H conversion. inhibition, % at 5 µM. 96,000 tested, 20% active. AID 777, 2007;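 active means blocking of liver enzyme CYP2C9 beyond about 50% at 5 µM, limit read from the data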
Each line names hits and unclear results; the compound was inactive in the other large screens. Sampled rows, rich in hits. Any-hit rate of the full collection: about 32%. Unless noted, no stated cut-off is given here; in the data, active means inhibition above about 30%; inactive means the rest.

CCc1ccc(NC(=O)CSc2nnc(CC)c(CC)n2)cc1	CYP2C19 inh 64.1
O=C(OCC1COc2ccccc2O1)c1c(F)cccc1F (stereo not drawn)	CYP2C19 inh 97, CYP2C9 inhib 84
CCOc1ccc(-n2c(SCc3nc(-c4ccc(C)cc4)no3)nnc2-c2ccncc2)cc1	CYP2C19 inh 79.6, CYP2C9 inhib 80.4
COc1ccccc1-c1nnc2sc(COc3ccccc3)nn12	none (no result: PostGolgi ctrl, PostGolgi yeast)
CCOC(=O)C1CCCCN1Cc1cccc(OC)c1OC (stereo not drawn)	none
O=C(CCCC(=O)N(CC(=O)NC1CCCCC1)CC1CCCO1)Nc1ccccn1 (stereo not drawn)	none
Cc1c(Cl)cccc1N1C(=O)C2ON(c3ccccc3)C(c3cccnc3)C2C1=O (stereo not drawn)	CYP2C19 inh 56
COc1ccc2nc(CC(C)(C)CC(=O)O)c[n+]([O-])c2c1	none
Cc1ccc(NC(=O)C2(N(CC(C)C)C(=O)Cn3nnnc3N)CCCCC2)cc1	none
CCCS(=O)(=O)N1CCC(C(=O)NCCCOCC)CC1	none
COC(=O)c1c(C(=O)OC)n(CCCN)c2ccc(C)cc12	none
O=C(CSc1nccc(=O)[nH]1)N1CCc2ccccc2C1	none
CCOc1ccc(C2C=C(c3ccccc3)Nc3nnnn32)cc1 (stereo not drawn)	CYP2C19 inh 64, CYP2C9 inhib 62
Cc1nc(SCC(=O)Nc2ccc(F)cc2)c(C#N)c(C)c1CC(=O)c1ccc(Br)cc1	none
CCOC(=O)N1CCN(C(=O)c2sc3nc(-c4ccc(F)cc4)cn3c2C)CC1	CYP2C19 inh 63.9, CYP2C9 inhib 68.7
CCCC(=O)N(c1ccc2oc(=O)sc2c1)S(=O)(=O)c1ccccc1	none
COc1ccc(N(CN2C(=O)C3CC=CCC3C2=O)C(=O)c2ccco2)cc1 (stereo not drawn)	none
O=C(CCC1CCCCC1)N1CCN(Cc2ccc3c(c2)OCO3)CC1	CYP2C19 inh 91, PostGolgi ctrl 38, PostGolgi yeast 73, CYP2C9 inhib 87
Cc1csc(SCC(=O)Nc2nc(-c3ccccc3)cs2)n1	none
COc1ccc(-n2nc3cc(C)c(NC(=O)C(C)C)cc3n2)cc1	none
Cc1nnc(NC(=O)NCN2C(=O)C3C4C=CC(C4)C3C2=O)s1 (stereo not drawn)	none
CCCc1nc(NCc2ccco2)c(C#N)c2c1COC(C)(C)C2	none
COC(=O)C1C(=O)C2=C(CC1C)NC(=O)CC2c1cccc(C)c1 (stereo not drawn)	none
CCOc1ccc(C(=O)N2CCCC2)cc1OC	none
Cc1ccccc1NC(=S)NCc1ccc2c(c1)OCO2	CYP2C19 inh 90, PostGolgi ctrl 38
Cc1cc(C(=O)O)c(=O)[nH]c1C	none
O=C(c1ccccc1)c1sc(N2CCCCCC2)nc1-c1ccccc1	PostGolgi ctrl 33
COCCN(CC(=O)Nc1ccc(F)cc1)S(=O)(=O)c1ccc(S(=O)(=O)N2CCCC2)cc1	CYP2C9 inhib 62
O=C(Nc1ccc(N2CCN(C(=O)c3ccco3)CC2)c(Cl)c1)c1c(F)c(F)c(F)c(F)c1F	CYP2C19 inh 68, PostGolgi ctrl 63, CYP2C9 inhib 73
COc1cc(C(c2nnnn2C2CCCC2)N2CCc3ccccc3C2)ccc1O (stereo not drawn)	CYP2C9 inhib 57
COc1ccc(S(=O)(=O)N(CCc2ccccc2)CC(=O)O)cc1	CYP2C19 inh 52.9, CYP2C9 inhib 64.7
Cc1ccc(NC(=O)CCn2nc(C)cc2C)c(C)c1	CYP2C19 inh 52.6
CC(C(=O)N1CCC(C(N)=O)CC1)N(c1ccc(Oc2ccccc2)cc1)S(C)(=O)=O (stereo not drawn)	none
COc1cc2c(cc1OC)CN(CC(=O)Nc1ccc3c(c1)OC(F)(F)O3)CC2	none
Cc1ccc(-c2nc3ccccc3s2)cc1NC(=O)c1cc(-n2cnnc2)ccc1Cl	none
CCOCCCNC(=O)C1CCN(S(=O)(=O)N2CC(C)CC(C)C2)CC1 (stereo not drawn)	none
Cc1ccc(C(=O)N2CCN(c3cccc(Cl)c3)CC2)cc1C	CYP2C19 inh 71
CC1(C)CC(=O)C(C=NCCN2CCN(CCc3ccccc3)CC2)=C(O)C1	none (no result: CYP2C9 activ, CYP2C19 inh, CYP2C19 activ, CYP2C9 inhib)
CCN(CC)C(=O)CCc1nc2sc3c(c2c(=O)[nH]1)CCCC3	CYP2C19 inh 65
CCn1c(CNc2ccc(Cl)cc2)nnc1SCc1ccccc1	CYP2C19 inh 66, PostGolgi ctrl 93, PostGolgi yeast 99, CYP2C9 inhib 77
CCN(CC)C(=O)Oc1ccc(Cl)c2ccccc12	CYP2C19 inh 67.2
Cc1noc(C)c1CN1C(=O)NC(Cc2ccccc2)(Cc2ccccc2)C1=O	none
Cc1nn(Cc2ccc(C(=O)NC3CCCCC3)o2)c(C)c1Br	CYP2C19 inh 76, CYP2C9 inhib 50
CCOc1ccc(NC(=O)CSCC(=O)O)cc1	none
CC(=O)Nc1cccc(C(=O)/C=C/c2ccco2)c1	CYP2C9 activ 2.3
CCn1c(SCC(=O)Nc2oc(-c3ccccc3)c(-c3ccccc3)c2C#N)nnc1-c1ccncc1	CYP2C19 inh 58, CYP2C9 inhib 78
CCCCCOC(=O)c1ccccc1C(=O)O	none
OC(COc1ccc2c(c1)CCC2)CN1CCN(c2ccccc2F)CC1 (stereo not drawn)	CYP2C19 inh 51.4
O=C(Cn1nc(-c2ccc(N3CCOCC3)c([N+](=O)[O-])c2)c2ccccc2c1=O)N1CCCCC1	none
Cc1nn(Cc2cccc(C(=O)NC3CCCCC3)c2)c(C)c1Cl	none
S=C1NC(c2ccccc2)N2C(=S)NC(c3ccccc3)N12 (stereo not drawn)	CYP2C19 inh 94, CYP2C9 inhib 78
O=C(NCCc1cn2ccccc2n1)C1CCCCC1	none
C=CCSC1=C(C#N)C(c2ccccc2OCC)C(C#N)C(=O)N1 (stereo not drawn)	CYP2C19 inh 55, CYP2C9 inhib 54
COc1ccc(S(=O)(=O)N(C)CC(=O)Nc2ccccc2C(F)(F)F)cc1	CYP2C19 inh 81
Cc1nn(Cc2c(F)c(F)c(F)c(F)c2F)c(C)c1NC(=O)c1c(-c2ccccc2)nn(-c2ccccc2)c1C	none
COc1ccc(C(=O)CC(c2ccccc2)C2CCCCC2=O)cc1 (stereo not drawn)	CYP2C9 inhib 72.6
COc1ccc2c(c1)CCc1sc(NC(=O)c3ccco3)nc1-2	CYP2C19 inh 93.9, CYP2C9 inhib 98.8
CCOC(=O)C1CCCCN1Cc1cccc(F)c1 (stereo not drawn)	CYP2C19 inh 88.6
